Screening data as filed in PubChem BioAssay.
PKM2 activator – qHTS Assay for Activators of Human Muscle isoform 2 Pyruvate Kinase; purified PKM2, Kinase-Glo ATP luminescence, activation; response scale: 0% is enzyme alone, no compound; Potency, µM (doses to about 57.5 µM), hits mostly activators; 0.34% of 260,000 active; further: nearly all actives have a fitted effect of over 55% in size
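Purified hPK-M2 (>95% pure) converted ADP (0.1 mM final) to ATP with 0.5 mM PEP in 50 mM imidazole pH7.2, KCl, MgCl2, Tween 20, BSA; 1 h at room temperature. ATP detected by Kinase-Glo luminescence.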
VDR inhibitor – Inhibitors of the vitamin D receptor (VDR): qHTS; Potency, µM, actives largely listed as inhibitors; AID 504847, 2011; VDR-SRC2-3 peptide fluorescence polarization, 2 h; 0.93% of 400,000 active; Vitamin D3 receptor (Homo sapiens), P11473
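Measured by FP: displacement of SRC2-3 coactivator peptide from VDR by library compounds, following a two-hour ambient incubation.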
GLS inhibitor – qHTS for Inhibitors of Glutaminase (GLS); Glutaminase kidney isoform, mitochondrial (Homo sapiens), O94925; GLS enzymatic activity, qHTS titration; Potency, µM (series often up to 45.5 µM), hits mostly inhibitors; 0.21% of 410,000 active; AID 624170, 2012
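Human kidney-isoform GLS in 45 mM KH2PO4 pH 8.2, 0.02% Tween-20, with compound, started with 1mM L-Glutamine (added stock). Glutamate oxidase/HRP/Amplex red coupled fluorescence read at start and after 30 min at RT.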
Mito fusion yeast – qHTS Assay for Small Molecule Inhibitors of Mitochondrial Division or Activators of Mitochondrial Fusion; Potency, µM (titrated, usually from 46.1 µM), most hits filed as activators; S. cerevisiae fusion-defective mutant growth rescue, CellTiterGlo 48 h; AID 485298, 2010; 0.23% of 320,000 active; further: nearly all actives have a fitted effect of over 45% in size
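Temperature-sensitive fusion-defective S. cerevisiae (e.g. fzo1-1, mgm1-5) were grown with compound in YPEG medium (3% ethanol, 3% glycerol) for 48 hours at 37C. Growth rescue was measured as viability by CellTiterGlo luminescence after 10 minutes at ambient.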
KAT2A inh – qHTS Assay for Inhibitors of GCN5L2; Histone acetyltransferase KAT2A (Homo sapiens), Q92830; GCN5L2 HAT assay, ThioGlo1 CoA-SH fluorescence; Potency, µM (top dose mostly 58.9 µM), most hits filed as inhibitors; 0.21% of 390,000 active; AID 504327, 2011
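Free CoA generated was detected with ThioGlo1 (50uM) fluorescence at Ex340nm/Em540nm, read immediately and after 20 min at room temperature. Enzyme, 20 nM in HEPES pH 7.5 buffer, saw compounds 15 min before adding 75uM H3(1-25) peptide and 70uM acetyl-CoA.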
PLK1 PBD inh – qHTS for Inhibitors of PLK1-PDB (polo-like kinase 1 - polo-box domain): Primary Screen | Plk1 PBD binding of FITC phosphopeptide, fluorescence polarization | Potency, µM, actives largely listed as inhibitors | 2.8% of 360,000 active | AID 720504, 2013 | Serine/threonine-protein kinase PLK1 (Homo sapiens), P53350; further: series mostly up to about 57 µM; nearly all actives have a fitted effect of over 65% in size
Target sequence (P53350 whole entry, looked up, the tested form may be a part): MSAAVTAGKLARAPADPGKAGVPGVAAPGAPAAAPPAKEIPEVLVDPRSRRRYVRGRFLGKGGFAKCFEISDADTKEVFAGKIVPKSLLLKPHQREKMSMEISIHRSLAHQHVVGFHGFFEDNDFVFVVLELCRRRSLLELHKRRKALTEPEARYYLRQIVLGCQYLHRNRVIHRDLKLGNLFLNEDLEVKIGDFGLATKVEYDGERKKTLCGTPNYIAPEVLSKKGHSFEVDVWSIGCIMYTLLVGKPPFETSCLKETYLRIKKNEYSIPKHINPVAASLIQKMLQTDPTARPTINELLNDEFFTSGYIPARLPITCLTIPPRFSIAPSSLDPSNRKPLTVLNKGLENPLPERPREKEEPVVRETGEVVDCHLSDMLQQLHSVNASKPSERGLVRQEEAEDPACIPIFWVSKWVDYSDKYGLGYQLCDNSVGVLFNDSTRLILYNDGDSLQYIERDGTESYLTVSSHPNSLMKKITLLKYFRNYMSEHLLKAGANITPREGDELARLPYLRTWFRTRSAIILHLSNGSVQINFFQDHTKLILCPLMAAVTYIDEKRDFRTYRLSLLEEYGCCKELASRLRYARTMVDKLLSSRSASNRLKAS
Numbers stand for hits; – = inactive; ? = inconclusive; · = no result given. Rows were chosen to be rich in hits. Some 3.4% of all compounds tested hit in one or more screens of this group. The call rests on the fitted dose curve; in most records, active means well fitted curve in the direction sought with a large enough effect; inconclusive means small, poorly fitted or top-dose-only effect, or another doubt; inactive means no such curve, though single readings can be large; an effect the other way counts as inactive or inconclusive.

SMILES | PKM2 activator | VDR inhibitor | GLS inhibitor | Mito fusion yeast | KAT2A inh | PLK1 PBD inh
COc1ccc(-c2nnc3sc(C(C)N4C(=O)c5ccccc5C4=O)nn23)cc1 (stereo not drawn) | – | ? | – | – | – | 24µM
O=C1CN(C(=O)COc2ccc(Cl)cc2Cl)C(c2ccccc2)c2cc(F)ccc2N1 (stereo not drawn) | · | – | – | · | – | ·
Cn1c(N)c(S(=O)(=O)NCc2ccc(Cl)cc2)c(=O)n(C)c1=O | – | – | – | – | – | –
O=[N+]([O-])c1ccc(C=Nc2ccccc2)cc1 | · | · | – | · | · | –
Cc1cc(=O)[nH]c(SCC(=O)C23CC4CC(CC(C4)C2)C3)c1C#N | – | ? | – | – | – | 23.8µM
COC(=O)/C=C/c1ccc(OC(=O)c2ccncc2)cc1 | – | – | – | – | – | –
Cn1c2ccccc2c2nnc(SCC(=O)Nc3ccccc3F)nc21 | ? | – | – | – | – | –
CCCCCCCc1ccc(C2NC(=S)NC3=C2C(=O)c2ccccc23)cc1 (stereo not drawn) | – | ? | – | – | – | 21µM
O=C(Nc1nc2c(F)cccc2s1)c1ccc(S(=O)(=O)N2CCOCC2)cc1 | · | – | – | · | – | ·
Cn1cccc1Cc1nnc(SCC(=O)Nc2cccc(F)c2)n1-c1ccc(F)cc1 | – | ? | – | – | – | ?
COC(=O)NCC12CC3CC(C1)CC(CNC(=O)OC)(C3)C2 | – | – | – | – | – | 12µM
C/C(=N\NC(=O)c1cccc(S(=O)(=O)N2CCCC2)c1)c1cccs1 | – | – | – | – | ? | 27µM
Cc1ccc(Cl)cc1N1CCN(C(=O)CSc2nnc3n2C(C)(C)Cc2ccccc2-3)CC1 | – | – | – | 15.8µM | – | –
O=C1N=C(N2CCOCC2)S/C1=C1\C(=O)N(Cc2ccccc2)c2ccc(Br)cc21 | – | · | · | – | – | ·
Cc1ccc2nnnc(-c3ccccc3)c2c1 | – | – | – | – | – | –
OC(c1ccccc1)c1nc2ccccc2s1 (stereo not drawn) | – | – | – | – | – | 12µM
CC(C)(C)NC(=O)C[C@H]1C[C@H](C(=O)N2CCOCC2)[C@@]2(C)c3[nH]c4cc(-c5ccco5)ccc4c3CCN2C1=O | · | – | – | · | – | –
CCCCc1nnc(NC(=O)C2CC(=O)N(Cc3ccccc3)C2)s1 (stereo not drawn) | – | – | – | – | – | –
CCC(=O)Nc1ccc(NC(=O)/C=C/c2ccc(Cl)cc2)cc1 | – | ? | – | – | – | 29.9µM
C[C@]12c3[nH]c4cc(-c5ccco5)ccc4c3CCN1C(=O)[C@@H](CC(=O)NCCC1=CCCCC1)C[C@@H]2C(=O)N1CCCCC1 | · | ? | – | · | – | 21.2µM
COc1ccc(NC(=S)NC(NC(=O)C(C)C)C(Cl)(Cl)Cl)c([N+](=O)[O-])c1 (stereo not drawn) | – | – | – | – | – | 27µM
Clc1ccccc1/C=N/c1cc(-c2ccccc2)nn1-c1ccccc1 | – | ? | – | – | – | 17µM
NS(=O)(=O)c1cccc(NC(=O)c2cc3ccccc3o2)c1 | – | – | – | – | – | 21µM
CCOC(=O)c1c(NC(=O)OC)sc(C(=O)N(CC)CC)c1C | – | – | – | – | – | 24µM
COc1ccc(N2CCN(S(=O)(=O)CCNC(=O)/C=C/c3ccccc3)CC2)cc1 | · | – | – | – | – | –
SMILES | PKM2 activator | VDR inhibitor | GLS inhibitor | Mito fusion yeast | KAT2A inh | PLK1 PBD inh
O=C(NCc1cccnc1)C1CC(c2ccccc2Cl)=NO1 (stereo not drawn) | – | – | – | – | – | 27µM
O=C(Nc1nnc(C2CCCCC2)s1)C1CCN(C(=O)c2ccco2)CC1 | · | – | · | · | · | ·
CC(=O)NS(=O)(=O)c1ccc(NS(=O)(=O)c2ccc3ccccc3c2)cc1 | · | – | – | – | – | –
CCOc1ccc(C(CC(=O)O)NS(=O)(=O)c2ccc(C)cc2)cc1OC (stereo not drawn) | – | – | – | – | – | 21.2µM
CCOC(=O)c1c2c(c(=S)n(-c3ccccc3)c1N)CCC2 | – | – | – | ? | – | –
CC(NC(=O)Nc1ccc(O)cc1)(C(F)(F)F)C(F)(F)F | – | – | – | – | – | –
Cc1cccc(NC(=O)CCS(=O)(=O)c2ccc3c(c2)NC(=O)CS3)n1 | · | ? | – | – | – | 29.9µM
N=C1/C(=C\c2ccc(OC(=O)c3ccco3)cc2)C(=O)N=C2SC(N3CCCCC3)=NN12 | – | ? | – | – | – | ?
CC(=O)Nc1nc(-c2ccccc2)c(-c2ccccc2)s1 | · | – | · | · | · | ·
O=C(CCCN1C(=O)S/C(=C/C=C/c2ccccc2)C1=O)Nc1ccc(C(=O)O)cc1 | – | 32µM | – | – | – | 30µM
COc1ccc(NS(=O)(=O)c2ccc(C(=O)N(C)Cc3cccs3)cc2)cc1 | · | – | – | – | – | –
COc1cc(NS(=O)(=O)c2cc3c(cc2C)NC(=O)CO3)cc(OC)c1 | 7.1µM | – | – | – | – | –
CC(NC(=O)c1ccc(Br)s1)c1ccncc1 (stereo not drawn) | – | – | – | – | – | –
COC1CCC(C(=O)c2ccc3nc4c(cc3c2)CCCO4)CC1 (stereo not drawn) | – | · | · | · | · | ·
O=C1N2CCCc3cccc(c32)C12Nc1ccccc1S2 (stereo not drawn) | – | – | – | – | – | 24µM
CCc1noc(C)c1C(=O)NCCN1C(=O)S/C(=C\c2ccccc2F)C1=O | · | · | – | · | · | –
COc1cccc(N2CCN(S(=O)(=O)c3ccc4c(c3)NC(=O)CS4)CC2)c1 | · | – | – | – | – | –
CC(C)(C)c1nn(-c2ccccc2)c2[nH]c(=O)c(CNc3ccc4c(c3)OCCO4)cc12 | – | – | – | – | 35µM | –
Cc1ccn2c(NC(=O)c3ccccc3)c(-c3ccccc3)nc2c1 | – | – | ? | – | – | –
Cc1nc(CCNS(=O)(=O)c2cccnc2)cs1 | – | – | – | – | – | –
CCCOc1ccc(/C=c2\sc3nc(-c4ccco4)nn3c2=O)cc1OCC | – | – | – | – | – | –
O=C1OC2(c3ccccc31)c1ccccc1-c1ccccc12 | · | – | – | · | · | –
CC(C)(C)c1ccc(-c2nc3[nH]c(=O)cc(NC(=O)c4ccco4)n3n2)cc1 | · | – | – | – | – | 24µM
CCOc1cc(/C=C2\N=C(SCC)SC2=O)cc([N+](=O)[O-])c1OC(C)=O | – | – | ? | – | – | 27µM
CSc1n[nH]c2nc3c(c(=O)n12)C1(CCCCC1)Cc1ccccc1-3 | – | – | – | – | – | 23.8µM
COc1cccc(/C=N/NC(=O)CN(C)S(=O)(=O)c2ccccc2)c1OC | · | – | – | – | – | –
